# Shown are actives, neighbours in structure and some others; about 19% of the full set was active somewhere.
# HT1080 IDH1KD tx: qHTS for induction of synthetic lethality in tumor cells producing 2HG: qHTS for the HT-1080-IDH1KD cell line; HT-1080 IDH1 knockdown viability, ATP luminescence, 48 h; Potency, µM (doses to about 46.1 µM), for the others: top-dose activity, negative = toxicity, most hits filed as cytotoxic; 360,000 tested, 2% active; AID 686971, 2013;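 note: potency is the fitted concentration of half-maximal effect; 0% = DMSO wells and -100% = cell-free medium wells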
#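 After a 2 h attachment period, IDH1KD HT-1080 cells took pin-transferred compound for 48 h at 37 °C; ATP-based luminescence after 10 min room-temperature reagent incubation reported viability.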
# DT40 TDP1 no CPT: qHTS for Inhibitors of human tyrosyl-DNA phosphodiesterase 1 (TDP1): qHTS in cells in absence of CPT; DT40 Tdp1-/- hTDP1 cells, no CPT, ATP luminescence, 48 h; Potency, µM (series often up to 46.2 µM), without a hit: top-dose activity change, negative = growth inhibition, hits mostly inhibitors; 420,000 tested, 15% active; note: potency is the fitted concentration of half-maximal effect; nearly all actives have a fitted effect of over 55% in size
#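 Growth of hTDP1-complemented DT40 Tdp1-knockout cells is measured by ATP luminescence after at least 48 hr compound exposure at 37 °C, with DMSO substituting for the 20 nM CPT used in the parallel screen.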
# DT40 TDP1 CPT: qHTS for Inhibitors of human tyrosyl-DNA phosphodiesterase 1 (TDP1): qHTS in cells in presence of CPT; chicken DT40 Tdp1-/-;hTDP1 cells + 20 nM CPT, ATP luminescence, 48 h; Potency, µM (doses to about 46.2 µM), inactives show at the highest dose activity change, negative = growth inhibition, usual class: inhibitors; AID 686979, 2013; 420,000 tested, 12% active; note: potency is the fitted concentration of half-maximal effect; nearly all actives have a fitted effect of over 55% in size
#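 Chicken DT40 Tdp1-/- cells stably complemented with human TDP1 were seeded at 400 cells/well in medium containing 20 nM camptothecin, exposed to pin-transferred compounds, and grown at 37 °C for at least 48 hr. Viability was read as ATP luminescence.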
# HT1080NT lethal: qHTS for induction of synthetic lethality in tumor cells producing 2HG: qHTS for the HT-1080-NT fibrosarcoma cell line; HT-1080-NT fibrosarcoma viability, CellTiter-Glo ATP luminescence, 48 h; Potency, µM (doses to about 46.1 µM), without a hit: at the top dose activity, negative = less viability, actives largely listed as cytotoxic; 360,000 tested, 1.6% active;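 note: NT is the 2HG producing partner of a matched IDH1 knockdown line; potency is the fitted concentration of half-maximal effect; 0% = DMSO-treated cells and -100% = media-only wells without cells; nearly all actives have a fitted effect of over 55% in size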
#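 HT-1080-NT; 750 cells/well; 5% FBS RPMI; 48 h compound, 37 degrees C; CellTiter-Glo luminescence; curve fitting and curve-class assignment.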
# IL1B secr inh: qHTS for Inhibitors of Inflammasome Signaling: IL-1-beta AlphaLISA Primary Screen; 360,000 tested, 4.7% active; activity change, % at 57.5 µM; THP-1 LPS/ATP IL-1B secretion, AlphaLISA, 16 h; stronger effect = lower value; AID 743279, 2014; in the data active = activity change below about -50%; inconclusive = mostly about -30% to -49%
#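 THP-1 cells pretreated 1 hr with compounds (up to 57.5 uM final), then stimulated with LPS (250 ng/mL final) plus ATP (1.25 mM final); secreted IL-1B measured by AlphaLISA after 16 hr, decreased signal indicating inhibition.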
# Active calls of the source: *; i = inactive; ? = inconclusive; nt = no result given; [ ] = dose if it differs, or a comment. Unless noted, calls come from the whole dose curve; as a rule, active = well fitted curve in the direction sought with a large enough effect; inconclusive = small, poorly fitted or top-dose-only effect, or another doubt; inactive = no such curve, though single readings can be large; an effect the other way counts as inactive or inconclusive. Unless noted, % is set by controls: 0 for no effect and ±100 for the full control effect.
SMILES,HT1080 IDH1KD tx,DT40 TDP1 no CPT,DT40 TDP1 CPT,HT1080NT lethal,IL1B secr inh
CC(C)(C)c1ccc(C(=O)NNC(=O)CNC(=O)c2cccs2)cc1,12.2%,-0.1%,2.1%,0.2%,7.5
O=c1c2sc3ccccc3c2n(Cc2ccccc2F)c(=O)n1-c1ccccc1Cl,nt,9.2µM*,20.6µM*,nt,nt
CC(C)(C)c1cc(NC(=O)Nc2ccc(Cl)cc2Cl)no1,?,?,?,?,-11.5
COc1ccc(-c2cnc3c(NC=O)cc(-c4cccc(NS(C)(=O)=O)c4)cn23)cc1OC,4.61µM*,3.66µM*,4.61µM*,2.31µM*,-24.0
CN(C)CCCNc1nc2cc(-c3ccc4c(ccn4C)c3)sc2c(=O)n1C,?,?,20.6µM*,?,-28.1
COc1ccc(NC(=O)CN(C)C(=O)Cc2c(C)nc3ccccc3c2C)cc1,-15.8%,?,?,-23.8%,50.3
COc1ccc(Cl)cc1NC(=O)Cn1c(=O)n(CCCC(=O)NCCc2ccc(OC)c(OC)c2)c(=O)c2ccccc21,nt,8.2µM*,14.6µM*,nt,nt
CC1(C(=O)Nc2ccccc2Cc2ccccc2)CCN1Cc1ccccc1Cl (stereo not drawn),?,23.1µM*,?,?,-3.0
CN(C)c1ncc2nc(-c3ccc(Cl)cc3)c(=O)n(C)c2n1,nt,12.4%,2.2%,nt,nt
Cc1sc(NC(=O)CN2CCCC2)nc1-c1ccc2c(c1)CCN2C(=O)c1ccc(F)cc1,?,18.4µM*,?,-25.9%,-16.0
C=CCc1cccc2cc(C(=O)Nc3ccc(S(=O)(=O)Nc4nnc(CC)s4)cc3)c(=O)oc12,-1.1%,-21.9%,-12.6%,-6.4%,9.1
O=S(=O)(c1ccccc1)N1N=C(c2ccccc2)CC1c1ccccc1F (stereo not drawn),-10.8%,?,16.4µM*,-9.5%,-22.1
Cc1ccc(SCc2cc(=O)[nH]c(N3CCOCC3)n2)cc1,-1.4%,-20.4%,-26.0%,-2.0%,37.8
CCOc1cc(/C=N/NC(=O)c2ccc(N(C)S(=O)(=O)c3ccccc3)cc2)ccc1OC,-3.2%,20.6µM*,?,-3.6%,-8.1
CC(=O)c1ccc(N2CCN(C(=O)CCCCn3c(=O)[nH]c4ccsc4c3=O)CC2)cc1,nt,23.1µM*,13µM*,nt,nt
Cc1ccc(NC(=O)c2c(C)oc3ccc(O)c(CN4CCCCCC4)c23)cc1,nt,16.4µM*,14.6µM*,nt,nt
OC(COCc1cccs1)CN1CCN(c2cccc(C(F)(F)F)c2)CC1 (stereo not drawn),5.7%,20.6µM*,18.4µM*,3.7%,i
CC1Cc2ccccc2C[N+]1(C)CC(=O)c1cccc([N+](=O)[O-])c1 (stereo not drawn),nt,?,-26.5%,nt,nt
CCCCCSc1nc2c(cnn2-c2ccccc2)c(=O)[nH]1,?,?,?,?,49.2
CCCCOc1ccc(-c2nnc(-c3ccncc3)o2)cc1,2.3%,20.6µM*,?,7.7%,37.6
N#Cc1ccc(/C=C2\C=Cc3ccccc32)cc1,nt,-29.2%,-24.8%,nt,nt
CN(C)S(=O)(=O)N1CCC(N2CCN(Cc3ccc(F)cc3)C(=O)C2=O)CC1,nt,7.1%,0.3%,nt,nt
O=C(C1=NNCC1c1ccccc1)C1OC1c1ccccc1 (stereo not drawn),-18.3%,?,-18.1%,-2.0%,-89.4*
CCCCOCCCNC(=O)C[C@@H]1C[C@@]2(C(=O)OC)CC(C)(C)CC=C2N(Cc2ccccc2)C1=O,-11.5%,?,20.6µM*,-22.8%,?
O=C(c1ccc([N+](=O)[O-])s1)N1CCN(c2ncccn2)CC1,-0.1%,?,20.6µM*,-0.1%,14.5
SMILES,HT1080 IDH1KD tx,DT40 TDP1 no CPT,DT40 TDP1 CPT,HT1080NT lethal,IL1B secr inh
N#Cc1ccc(C(=O)NCc2ccc3c(c2)CCN3C(=O)c2ccc(F)cc2)cc1,nt,23.1µM*,?,nt,nt
CN1C(c2ccc(F)cc2)=CS/C1=C(\C#N)c1nnc2n1-c1ccccc1SC2,?,-14.9%,?,-26.2%,-78.6*
CCOC(=O)c1ccc(N2C(=O)c3[nH]nc(-c4ccc(OC)cc4)c3C2c2ccccc2Cl)cc1 (stereo not drawn),nt,23.1µM*,18.4µM*,nt,nt
COc1ccc(-c2nc3c(c(SCc4ccc(Br)cc4)n2)Cc2c(CO)cnc(C)c2O3)cc1,nt,4.11µM*,?,nt,nt
COCCNC(=O)C1(C)CCCN(C(=O)c2ccc(C)c(F)c2)C1 (stereo not drawn),13.6%,-2.7%,-29.0%,17.7%,6.7
Cc1ccc(NC(=O)Nc2ccc3c(c2)N(C)C(=O)CS3)cc1C,-21.8%,?,?,-27.1%,?
CCOC(=O)c1c(CSCc2ccccc2)oc2ccc(O)c(CN(C)C)c12,18.4µM*,16.4µM*,14.6µM*,20.6µM*,-82.2*
CCc1ccc(OCC(=O)Nc2ccc(S(=O)(=O)N3CCOCC3)cc2)cc1,-4.4%,-2.7%,-8.3%,2.2%,-10.2
Cc1ccc(S(=O)(=O)N2CCC(=O)N([C@H](COCc3ccc(Cl)c(Cl)c3)Cc3ccccc3)CC2)cc1,2.8%,?,?,9.7%,32.4
O=C(/C=C/c1ccc(Br)cc1)N1CCN(Cc2ccccc2)CC1,0.3%,?,?,0.0%,-81.0*
Cc1coc2cc3oc(=O)c(CCC(=O)NCc4ccc(Cl)cc4)c(C)c3cc12,nt,25.9µM*,10.3µM*,nt,nt
O=C(Nc1ccccc1)C(Cc1ccccc1)N1Cc2ccccc2C1=O (stereo not drawn),nt,-12.4%,8.3%,nt,nt
CC(=O)N1c2ccc(S(=O)(=O)N3CCC(C(=O)NCc4ccccc4Cl)CC3)cc2CC1C (stereo not drawn),0.0%,?,-6.0%,2.3%,-6.1
COc1cccc(C2c3[nH]c4ccccc4c3C[C@H]3C(=O)N(CCCOC(C)C)CC(=O)N23)c1 (stereo partly drawn),9.3%,15.4%,8.1%,16.2%,6.7
CCCCC(=O)NC(c1ccc(Cl)cc1)c1ccc2cccnc2c1O (stereo not drawn),?,1.16µM*,1.3µM*,?,156.0
Oc1cccc(Nc2nc(-c3ccccc3Cl)nc3ccccc23)c1,?,13µM*,16.4µM*,?,?

# Source: PubChem (National Center for Advancing Translational Sciences (NCATS))
